# Test results reported in the supplement of paper PMC9262897, “Low-cost anti-mycobacterial drug discovery using engineered E. coli” (Nature Communications, 2022).
# Structures can show the parent of a compound that is named as a salt. ± gives the standard deviation of the averaged measurements.
# Columns and labels:
# Experiment in all cases: growth (OD600 after 10 h); higher = more growth (less inhibition)
# [1] = tested on: E. coli TESEC Alr+ wild-type control; settings: compound 0.1 mM; raw OD600 reference: median of DMSO wells 0.241, cell-free background 0.041
# Experimental: (§1)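 TESEC Mtb Alr E. coli, or the Alr+ wild-type control, in 384-well plates with Prestwick library compounds at 0.1 mM and 1% DMSO, across arabinose induction levels of 1E3 to 1E7 nM. Growth is read as OD600 after 10 h at 37 °C in triplicate biological replicates.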
# E. coli TESEC Mtb Alr [2] = settings: compound 0.1 mM
# Experimental: as §1
# E. coli TESEC Mtb Asd = settings: compound 0.1 mM
# Experimental: (§2)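 TESEC E. coli strains in which the native enzyme is deleted and replaced by arabinose-inducible Mtb Asd, DapB, CysH or TrpD, each grown in its selective medium. Strains were screened against the Prestwick library at 0.1 mM and 1% DMSO in 384-well format at low and high arabinose induction. Growth is read as OD600 after 10 h in triplicate.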
# E. coli TESEC Mtb DapB = settings: compound 0.1 mM
# Experimental: as §2
# [3] = tested on: E. coli TESEC Alr+ wild-type control; settings: compound 0.1 mM; raw OD600 reference: median of DMSO wells 0.49, cell-free background 0.052
# Experimental: (§3)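 TESEC Mtb Alr E. coli (ΔaraC ΔtolC ΔentC Δalr ΔdadX, arabinose-inducible Mtb Alr) or the Alr+ wild-type control strain, grown in defined M9-fructose medium without D-alanine in 96-well plates with Prestwick library compounds at 0.1 mM and 1% DMSO. Low Alr induction is 0.1 µM arabinose and high induction is 10 mM arabinose.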
# E. coli TESEC Mtb Alr [4] = settings: compound 0.1 mM; remark: listed apart in the source
# Experimental: as §3
# [5] = arabinose 1000 nM, raw OD600 reference: median of DMSO wells 0.294, cell-free background 0.041
# [6] = arabinose 10000 nM, raw OD600 reference: median of DMSO wells 0.264, cell-free background 0.041
# [7] = arabinose 100000 nM, raw OD600 reference: median of DMSO wells 0.201, cell-free background 0.041
# [8] = arabinose 1000000 nM, raw OD600 reference: median of DMSO wells 0.193, cell-free background 0.041
# [9] = arabinose 10000000 nM, raw OD600 reference: median of DMSO wells 0.146, cell-free background 0.041
# [10] = arabinose induction (level): High, raw OD600 reference: median of DMSO wells 0.331, cell-free background 0.041
# [11] = arabinose induction (level): Low, raw OD600 reference: median of DMSO wells 0.417, cell-free background 0.041
# [12] = arabinose induction (level): High, raw OD600 reference: median of DMSO wells […], cell-free background 0.041
# [13] = arabinose induction (level): Low, raw OD600 reference: median of DMSO wells 0.227, cell-free background 0.041
# [14] = arabinose 100 nM, raw OD600 reference: median of DMSO wells 0.413, cell-free background 0.052
# [15] = arabinose 10000000 nM, raw OD600 reference: median of DMSO wells […], cell-free background 0.052
Structure (SMILES),growth [1],growth (E. coli TESEC Mtb Alr [2]; [5]),growth (E. coli TESEC Mtb Alr [2]; [6]),growth (E. coli TESEC Mtb Alr [2]; [7]),growth (E. coli TESEC Mtb Alr [2]; [8]),growth (E. coli TESEC Mtb Alr [2]; [9]),growth (E. coli TESEC Mtb Asd; [10]),growth (E. coli TESEC Mtb Asd; [11]),growth (E. coli TESEC Mtb DapB; [12]),growth (E. coli TESEC Mtb DapB; [13]),growth [3],growth (E. coli TESEC Mtb Alr [4]; [14]),growth (E. coli TESEC Mtb Alr [4]; [15])
CCc1cc(C(N)=S)ccn1 [Ethionamide],0.243 ± 0.0035,0.294 ± 0.0077,0.262 ± 0.005,0.236 ± 0.036,0.184 ± 0.0033,0.144 ± 0.0028,0.299 ± 0.05,0.324 ± 0.1,0.206 ± 0.011,0.217 ± 0.027,0.583 ± 0.11,0.406 ± 0.0087,0.334 ± 0.02
N[C@@H]1CCCCN(c2c(F)cc3c(=O)c(C(=O)O)cn(C4CC4)c3c2Cl)C1 [Besifloxacin hydrochloride],0.04153 ± 0.00035,0.0427 ± 0.002,0.0401 ± 0.00026,0.0447 ± 0.0037,0.0402 ± 0.00095,0.0414 ± 0.0011,0.0501 ± 0.0019,0.0463 ± 0.00069,0.0491 ± 0.0014,0.0491 ± 0.001,0.0537 ± 0.00057,0.05447 ± 0.00045,0.053 ± 0.0011
CC=CC(=O)N(CC)c1ccccc1C [Crotamiton],0.242 ± 0.01,0.329 ± 0.028,0.269 ± 0.014,0.236 ± 0.014,0.181 ± 0.0031,0.158 ± 0.017,0.473 ± 0.015,0.467 ± 0.02,0.236 ± 0.053,0.235 ± 0.03,0.489 ± 0.022,0.4 ± 0.02,0.32 ± 0.0055
Cc1cc(NS(=O)(=O)c2ccc(N)cc2)no1 [Sulfamethoxazole],0.252 ± 0.0032,0.271 ± 0.017,0.212 ± 0.011,0.228 ± 0.0092,0.126 ± 0.0035,0.139 ± 0.0076,0.404 ± 0.042,0.41 ± 0.063,0.185 ± 0.011,0.205 ± 0.024,0.45 ± 0.031,0.432 ± 0.013,0.346 ± 0.005
CCCC(C(=O)OCCN(CC)CC)(c1ccccc1)c1ccccc1 [Proadifen hydrochloride],0.0491 ± 0.0002,0.04737 ± 0.00042,0.04077 ± 0.00038,0.0496 ± 0.0007,0.04163 ± 0.00032,0.04523 ± 0.00015,0.0541 ± 0.001,0.0665 ± 0.012,0.126 ± 0.0053,0.129 ± 0.0055,0.0545 ± 0.001,0.319 ± 0.17,0.0643 ± 0.01
COc1ccc2[nH]cc(CCNC(C)=O)c2c1 [Melatonin],0.246 ± 0.0061,0.29 ± 0.0068,0.27 ± 0.005,0.204 ± 0.029,0.183 ± 0.0071,0.1406 ± 0.0012,0.252 ± 0.066,0.348 ± 0.11,0.202 ± 0.026,0.23 ± 0.026,0.521 ± 0.086,0.409 ± 0.01,0.354 ± 0.013
CCC[C@@H]1C[C@@H](C(=O)N[C@@H]([C@H]2O[C@H](SC)[C@H](O)[C@@H](O)[C@H]2O)[C@H](C)Cl)N(C)C1 [Clindamycin hydrochloride],0.0527 ± 0.0012,0.048 ± 0.0007,0.04127 ± 0.0004,0.0497 ± 0.00055,0.04133 ± 0.00032,0.0496 ± 0.00085,0.0699 ± 0.0019,0.0715 ± 0.0033,0.0755 ± 0.0023,0.0766 ± 0.0063,0.0771 ± 0.0023,0.15 ± 0.014,0.0594 ± 0.0027
"CC(C)(S)C(N)C(=O)O (racemic) [D,L-Penicillamine]",0.251 ± 0.0054,0.307 ± 0.016,0.2563 ± 0.0018,0.187 ± 0.021,0.187 ± 0.0061,0.146 ± 0.0078,0.307 ± 0.03,0.413 ± 0.018,0.18 ± 0.023,0.205 ± 0.024,0.437 ± 0.0091,0.403 ± 0.0076,0.35 ± 0.014
N=C(N)N/N=C/c1c(Cl)cccc1Cl [Guanabenz acetate],0.189 ± 0.012,0.224 ± 0.0084,0.2721 ± 0.00092,0.221 ± 0.021,0.144 ± 0.005,0.168 ± 0.0024,0.31 ± 0.039,0.432 ± 0.026,0.194 ± 0.0026,0.258 ± 0.065,0.453 ± 0.026,0.408 ± 0.0073,0.318 ± 0.011
NNCCc1ccccc1 [Phenelzine sulfate],0.221 ± 0.0075,0.285 ± 0.015,0.261 ± 0.0056,0.187 ± 0.0033,0.0977 ± 0.0084,0.135 ± 0.0098,0.389 ± 0.044,0.4 ± 0.024,0.191 ± 0.012,0.249 ± 0.056,0.399 ± 0.017,0.0532 ± 0.007,0.0708 ± 0.0023
CCN(CC)CCc1nc(-c2ccccc2)no1 [Oxalamine citrate salt],0.23 ± 0.012,0.273 ± 0.021,0.27 ± 0.0036,0.187 ± 0.0043,0.187 ± 0.0094,0.135 ± 0.0019,0.307 ± 0.045,0.332 ± 0.031,0.186 ± 0.0074,0.216 ± 0.013,0.537 ± 0.036,0.406 ± 0.011,0.343 ± 0.015
CCN1CCN(C(=O)N[C@@H](C(=O)N[C@@H]2C(=O)N3C(C(=O)O)=C(CSc4nnnn4C)CS[C@H]23)c2ccc(O)cc2)C(=O)C1=O [Cefoperazone dihydrate],0.2999 ± 0.0024,0.321 ± 0.0082,0.221 ± 0.0032,0.3 ± 0.0043,0.182 ± 0.0037,0.1843 ± 0.0004,0.413 ± 0.016,0.417 ± 0.087,0.201 ± 0.0085,0.239 ± 0.042,0.512 ± 0.039,0.221 ± 0.078,0.341 ± 0.025
CC1(C)[C@@H](OC(=O)CCC(=O)O)CC[C@]2(C)[C@H]3C(=O)C=C4[C@@H]5C[C@@](C)(C(=O)O)CC[C@]5(C)CC[C@@]4(C)[C@]3(C)CC[C@@H]12 [Carbenoxolone disodium salt],0.248 ± 0.007,0.275 ± 0.004,0.2609 ± 0.0019,0.319 ± 0.0044,0.213 ± 0.0028,0.201 ± 0.0016,0.325 ± 0.15,0.251 ± 0.006,0.196 ± 0.018,0.225 ± 0.012,0.426 ± 0.03,0.405 ± 0.019,0.37 ± 0.0045
